For this test, the target named is Lysine-specific histone demethylase 1A (Homo sapiens) (UniProt O60341). Kind of test: qHTS Assay for Inhibitors of Human Jumonji Domain Containing 2E (JMJD2E): Counterscreen with LSD1. The settings on record: Amplex Red/HRP fluorescence; series mostly up to 57.1 µM. The source says:
The fine interplay among methylation states of several lysine residues on the tails of histone proteins is a major determinant of the transcriptional state of the associated DNA coding regions and is commonly referred to as the histone code. Histone lysine demethylases catalyze the removal of methyl groups from methylated lysine sidechains on histones H3 and H4, thus antagonizing the reactions catalyzed by histone lysine methyltransferases. […] In search for novel inhibitors of JMJD2E demethylase, a member of the largest set of histone demethylases belonging to the Fe(II) and 2-oxoglutarate oxygenase (2OG) superfamily, we performed a quantitative high-throughput screen (Inglese 2006) by using an assay which utilizes a trimethylated peptide substrate corresponding to a fragment of histone H3 (sequence ARKme3STGGK) with detection of the formaldehyde co-product in real time by a formaldehyde dehydrogenase (FDH) coupled reaction. […]
The assay was performed in a buffer containing 10 mM HEPES, Na pH 7.5, 5 mM MgCl2, 50 mM KCl, 0.01% Nonidet P-40, and 0.1% BSA. […] The plate was then centrifuged at 1,000 rpm for 15 seconds, and the fluorescence intensity was recorded on a ViewLux High-throughput CCD imager (Perkin-Elmer) using standard TAMRA optics (525 nm excitation and 598 nm emission). The plate was then incubated for 30 min at room temperature, and a second read on the ViewLux was performed. […]
Background: In qHTS, concentration-response curves come from the screen itself.

Records with an inconclusive call do not appear. Calls of active or inactive are those of the source. Calls come from the whole dose curve; as a rule, active = well fitted curve in the direction sought with a large enough effect; inconclusive = small, poorly fitted or top-dose-only effect, or another doubt; inactive = no such curve, though single readings can be large or run the other way.

One molecule from PubChem BioAssay AID687009 (National Center for Advancing Translational Sciences (NCATS), 2013) can be followed below.

For `CN1CCN(c2cnc3c(O)ccc(C(=O)O)c3c2)CC1`, the molecule was called inactive.
